This note sets out measurements from ChEMBL document CHEMBL3433997, “St. Jude Leishmania screening dataset” (2016).

One may read the inhibition as the drop in the measured response relative to a control, in per cent.

For the assay, the target named is Solute carrier family 2, facilitated glucose transporter member 1 (Homo sapiens) (UniProt P11166). The assay is described as follows: ST_JUDE_LEISH: Cytotoxicity at 2uM final concentration against transgenic Leishmania Mexicana promastigotes LmGLUT1 that are glucose transport deficient and complemented with the human glucose transporter GLUT1. Activity is measured by DNA content using SYBR green in vitro. The class given is functional.
Solute carrier family 2, facilitated glucose transporter member 1 (Homo sapiens), sequence (P11166 whole entry): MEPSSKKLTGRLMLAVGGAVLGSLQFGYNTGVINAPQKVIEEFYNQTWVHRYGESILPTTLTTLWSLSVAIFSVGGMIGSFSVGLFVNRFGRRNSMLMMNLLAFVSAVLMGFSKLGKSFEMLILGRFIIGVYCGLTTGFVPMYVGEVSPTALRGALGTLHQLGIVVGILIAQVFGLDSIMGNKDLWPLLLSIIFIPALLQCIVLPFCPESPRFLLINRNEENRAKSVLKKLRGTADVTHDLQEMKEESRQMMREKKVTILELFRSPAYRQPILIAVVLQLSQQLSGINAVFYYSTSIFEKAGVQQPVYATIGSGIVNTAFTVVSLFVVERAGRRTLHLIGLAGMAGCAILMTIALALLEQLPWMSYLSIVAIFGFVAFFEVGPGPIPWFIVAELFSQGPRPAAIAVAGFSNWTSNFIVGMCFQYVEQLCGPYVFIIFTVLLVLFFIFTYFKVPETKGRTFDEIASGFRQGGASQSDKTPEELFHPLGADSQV
For `CC(=O)Oc1c(C(=O)C2CCC(C(C)(C)C)CC2)c(OC(C)=O)c2ccccc2c1OC(C)=O` (stereo unspecified), the inhibition came to 8.82%.
On to `CCOC(=O)c1cccc(NC(=N)Nc2nc(C)cc(NCCc3ccccc3)n2)c1`, for which the inhibition came out at 7.04%.
Take `COc1cccc(Nc2nc(C)cc(Nc3cccc(C#N)c3)n2)c1`: the inhibition stood at 17.5%.
Turning to `CC(C)CNC(=O)CN1C(=O)C(c2ccccc2)(c2ccccc2)N=C1N`, the inhibition is 4.76%.
As for `CCOc1ccc(OCC(=O)Nc2nc(-c3ccc(OC)cc3)c(C)s2)cc1`, the figure is 0.75%.
In the case of `COc1ccc2ncc(Cl)c([C@H](O)CN3CCC(NCc4cc5c(cn4)OCCO5)CC3)c2c1` it was 11%; in that of `CCCOc1ccc(-c2nonc2NC(=O)c2ccccc2OC)cc1OCCC`, 12%; in that of `Nc1nc(N)c2c(ccc3nn(Cc4cccnc4)cc32)n1`, 5.81%.
As for `Nc1nc(N)c2c(ccc3c2ccn3Cc2cccc(F)c2)n1`, the figure is 102%; as for `N#Cc1cc(C(=O)c2cc(Cl)ccc2O)cn(-c2cccc(C(F)(F)F)c2)c1=O`, 8.27%; as for `CN1CCC(C(=O)Nc2ccc(-c3ccc(-c4nc5ccccc5[nH]4)cc3)cc2)CC1`, 2.95%.
In the case of `COc1ccc(CNCC(C)(C)c2nc(-c3ccc(Cl)c(O)c3)c(-c3ccncc3)[nH]2)cc1`, the inhibition came to 0.93%.
In the case of `CCCC(C)N(Cc1ccc(C(C)(C)C)cc1)C(=O)c1cccc(OC)c1` (stereo unspecified) it was -0.57%; in that of `Cc1ccc(C)c2sc(N3CCN(C(=O)c4ccc([N+](=O)[O-])o4)CC3)nc12`, 28.7%; in that of `O=c1c2ccc(Sc3ccccn3)cc2n(-c2ccccc2)c2cc(Sc3ccccn3)ccc12`, 1.05%.
On to `CC(C)(C)c1cc(C(=O)Nc2cccnc2)cc(C(=O)Nc2cccnc2)c1`, for which the inhibition amounted to 2.58%.
